Assay outcomes deposited in PubChem by National Center for Advancing Translational Sciences (NCATS).
An excerpt weighted towards active compounds, which were near 2.2% of everything screened.
Abeta rescue – A-beta toxicity reversal in yeast. AID 1347071. Potency, µM (series often up to 46.1 µM), hits mostly activators. yeast expressing A-beta42, growth rescue, OD600, 48 h; response scale: 0% DMSO, 100% iron-clioquinol control. 410,000 compounds, 0.063% hits; note: nearly all actives have a fitted effect of over 55% in size
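Yeast A-beta toxicity model in growth medium with pinned compounds, 48 h at 30 C; growth read as absorbance at 600 nm. Normalized to FeCl3/clioquinol equimolar mix (positive) and DMSO (negative).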
TDP-43 yeast inh – TDP-43 toxicity inhibition in yeast | TDP-43 expressing yeast growth rescue, BacTiter-Glo, 24 h | Potency, µM (top dose mostly 46.1 µM), inactives show at the highest dose growth rescue (activation), most hits filed as activators | 410,000 compounds, 1.8% hits | AID 652104; note: % of control where 0% means no effect; nearly all actives have a fitted effect of over 50% in size
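Yeast cells expressing TDP-43 under galactose induction are exposed to compounds for 24 hr at 30 deg C. BacTiter-Glo luminescence measures growth, so protective compounds score as activators.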
Mito fusion act – mitochondrial division inhibition or fusion activation | 320,000 compounds, 0.23% hits | Potency, µM (doses to about 46.1 µM), for inactives: at the highest dose growth rescue (activation), usual class: activators | S. cerevisiae fusion-defective mutant growth rescue, CellTiterGlo 48 h; note: % of control where 0% means no effect; nearly all actives have a fitted effect of over 45% in size
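Luminescent cell viability in 1536-well qHTS format served as the measure of rescued growth in ts fusion-mutant S. cerevisiae cultured on non-fermentable YPEG for 48 hours at 37C.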
aSyn yeast inh – inhibitors of alpha-synuclein toxicity in yeast. Yeast expressing alpha-synuclein, growth rescue, BacTiter-Glo, 24 h. Potency, µM (top dose mostly 46.1 µM), for inactives: at the top dose growth rescue (activation), usual class: activators. 370,000 compounds, 0.14% hits. AID 652106; note: % of control where 0% means no effect; nearly all actives have a fitted effect of over 65% in size
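Readout is rescue of growth in alpha-synuclein-expressing yeast, so inhibitors of toxicity appear as activators. Growth after 24 hr at 30 deg C in galactose medium is quantified by luminescence.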
FUS yeast rescue – suppressors of FUS proteinopathy in yeast. Potency, µM (titrated, usually from 76.6 µM), hits mostly activators. S. cerevisiae FUS-expressing, growth rescue, OD600, 24 h. AID 1347120. 390,000 compounds, 0.24% hits;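 note: plate controls were DMSO vehicle for no effect and reference control for full effect; nearly all actives have a fitted effect of over 55% in size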
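Toxicity suppression screen in FUS-yeast. Cells induced with 2% galactose, starting OD 0.005, treated 24hr at 30C with compounds at multiple final concentrations; growth by OD600.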
* hit, by the source's call. Calls come from the whole dose curve; as a rule, active = well fitted curve in the direction sought with a large enough effect; inconclusive = small, poorly fitted or top-dose-only effect, or another doubt; inactive = no such curve, though single readings can be large; an effect the other way counts as inactive or inconclusive. Potency is the fitted concentration of half-maximal effect.

What do the screens show for `Cc1cccc(NC(=O)CSc2cn(CC(=O)N3CCCCCC3)c3ccccc23)c1`?
Abeta rescue: inactive; TDP-43 yeast inh: 3.4%; FUS yeast rescue: inactive

How did C=CCN(CC=C)C(=S)NC(=O)c1ccc(OC)cc1 do in these assays?
Abeta rescue: inactive; TDP-43 yeast inh: 26.1%; Mito fusion act: -3.3%; aSyn yeast inh: -10.0%; FUS yeast rescue: inactive

How did Cc1cccc(CNC(=O)Cc2csc3ccccc23)c1 do in these assays?
Abeta rescue: inactive; TDP-43 yeast inh: inconclusive; aSyn yeast inh: 20µM*; FUS yeast rescue: inactive

What do the screens show for `CC1CCCC(C)N1CCCNC(=O)c1nn(C)c2c1CSc1ccccc1-2` (configuration not stated)?
Abeta rescue: inactive; TDP-43 yeast inh: 2.5%; Mito fusion act: 16.4%; aSyn yeast inh: 6.2%; FUS yeast rescue: inactive

What do the screens show for `CCN(C(=O)C1CCN(S(=O)(=O)c2cc(Br)cc3c2N(C(C)=O)CC3)CC1)c1cccc(C)c1`?
Abeta rescue: inactive; TDP-43 yeast inh: 19.2%; FUS yeast rescue: inconclusive

How did CCn1c(C)c(C)c2cc(C(=O)N3CCc4ccccc4C3)ccc21 do in these assays?
TDP-43 yeast inh: 20µM*; Mito fusion act: 23.4%; aSyn yeast inh: 25.5%; FUS yeast rescue: inactive

What do the screens show for `Cc1ccc(CNC(=O)c2sc3nc4n(c(=O)c3c2C)CCCCC4)cc1`?
Abeta rescue: inactive; TDP-43 yeast inh: 25.1µM*; FUS yeast rescue: inactive

What do the screens show for `COc1ccc(COc2ccsc2C(=O)Nc2ccc(Cl)c(Cl)c2)cc1`?
Abeta rescue: inactive; TDP-43 yeast inh: -1.9%; Mito fusion act: 0.5%; aSyn yeast inh: -7.3%; FUS yeast rescue: inactive

What do the screens show for `CN(c1ccccc1)S(=O)(=O)c1ccc(NC(=S)NC(=O)c2ccccc2)cc1`?
Abeta rescue: inactive; TDP-43 yeast inh: -2.6%; Mito fusion act: 7.9%; aSyn yeast inh: -4.6%; FUS yeast rescue: inconclusive

What do the screens show for `O=C(O)CN1C(=O)/C(=C\c2cccc(OCc3ccccc3F)c2)SC1=S`?
Abeta rescue: 8.91µM*; TDP-43 yeast inh: 10.6%; Mito fusion act: 3.2%; aSyn yeast inh: -19.6%; FUS yeast rescue: inactive

Results for O=C(c1ccc(-c2cccc(C(F)(F)F)c2)o1)N1CCN(c2ccccc2O)CC1 ?
Abeta rescue: inconclusive; TDP-43 yeast inh: 15.8µM*; Mito fusion act: -11.2%; aSyn yeast inh: 8.5%; FUS yeast rescue: inactive

How did CCOC(=O)Nc1cccc(C(=O)O)c1 do in these assays?
Abeta rescue: inactive; TDP-43 yeast inh: -6.3%; Mito fusion act: -0.6%; aSyn yeast inh: 0.3%; FUS yeast rescue: inactive

How did CC1OC(c2ccccc2)OC2COC(c3ccccc3)OC12 (configuration not stated) do in these assays?
Abeta rescue: inactive; TDP-43 yeast inh: -3.2%; aSyn yeast inh: 1.0%; FUS yeast rescue: inactive

How did COc1cccc(Nc2ncccc2C(=O)Nc2ccccc2)c1 do in these assays?
Abeta rescue: inactive; TDP-43 yeast inh: 22.4µM*; Mito fusion act: inconclusive; aSyn yeast inh: -5.5%; FUS yeast rescue: inactive

What do the screens show for `Cc1nnc(SCc2ccccc2Cl)c2cc3sccc3n12`?
Abeta rescue: inactive; TDP-43 yeast inh: inconclusive; FUS yeast rescue: inactive

What do the screens show for `CCOC(=O)C1=C(N)N2C(=O)C(C)SC2=C(C(=O)OC)C1c1cccc(OC)c1` (configuration not stated)?
Abeta rescue: inactive; TDP-43 yeast inh: 20µM*; Mito fusion act: -4.2%; aSyn yeast inh: 1.2%; FUS yeast rescue: inactive

What do the screens show for `O=C1NC(Cc2ccc(O)cc2)c2nc3ccc(Cl)cc3c(=O)n2-c2cc3ccccc3cc21` (configuration not stated)?
Abeta rescue: inactive; TDP-43 yeast inh: 24.6%; aSyn yeast inh: -0.1%; FUS yeast rescue: inconclusive

How did O=C(COC(=O)/C=C/c1ccc(C(F)(F)F)cc1)NC1CC1 do in these assays?
Abeta rescue: inactive; TDP-43 yeast inh: 6.31µM*; Mito fusion act: 1.5%; aSyn yeast inh: 14.2%; FUS yeast rescue: inactive

Results for COc1ccc(C(O)c2nc(-c3ccc(C)c(C)c3)cs2)cc1 (configuration not stated) ?
Abeta rescue: inactive; TDP-43 yeast inh: inconclusive; aSyn yeast inh: 10µM*; FUS yeast rescue: inactive

How did COc1cccc(-c2ncc3ccccc3c2COC(=O)c2cccs2)c1 do in these assays?
Abeta rescue: inactive; TDP-43 yeast inh: 35.5µM*; Mito fusion act: inconclusive; aSyn yeast inh: 8.5%; FUS yeast rescue: inactive

What do the screens show for `Cc1ccc(SCCNC(=O)c2ccc(C)c(S(=O)(=O)Nc3cccc(C)c3)c2)cc1`?
Abeta rescue: inactive; TDP-43 yeast inh: -8.5%; Mito fusion act: 10.1%; aSyn yeast inh: 20.1%; FUS yeast rescue: 31.6µM*

What do the screens show for `Cc1ccc(CS(=O)(=O)c2ncc(Cl)c(C(=O)Nc3nnc(C(C)C)s3)n2)cc1`?
Abeta rescue: inactive; TDP-43 yeast inh: 14.1µM*; Mito fusion act: -36.7%; aSyn yeast inh: 19.7%; FUS yeast rescue: inactive

Results for COc1ccccc1CNC(=O)COCc1cc(-c2ccc3c(c2)OCO3)on1 ?
Abeta rescue: inactive; TDP-43 yeast inh: 22.4µM*; FUS yeast rescue: inconclusive

How did COc1cccc(Cn2c(CNS(=O)(=O)c3ccc4c(c3)CCCC4)nc3cccnc32)c1 do in these assays?
Abeta rescue: inactive; TDP-43 yeast inh: 21.0%; FUS yeast rescue: inconclusive

Results for O=C(c1ccco1)N1N=C(c2cccs2)CC1c1ccc(F)cc1 (configuration not stated) ?
Abeta rescue: inactive; TDP-43 yeast inh: inconclusive; Mito fusion act: inconclusive; FUS yeast rescue: inactive

What do the screens show for `CCCSc1ncc(Cl)c(C(=O)Nc2sc3c(c2C(=O)NCCCOC)CCCC3)n1`?
aSyn yeast inh: 0.8%

What do the screens show for `CC(=O)Nc1ccc(/C=C/c2ccnc3ccccc23)cc1`?
aSyn yeast inh: -0.7%

What do the screens show for `CC1CCc2nn(CC(=O)NCCC3=CCCCC3)cc2C1` (configuration not stated)?
Abeta rescue: inconclusive; TDP-43 yeast inh: 17.8µM*; Mito fusion act: -8.5%; aSyn yeast inh: -1.7%; FUS yeast rescue: inactive

What do the screens show for `Fc1ccc(-c2nc3ccc(Br)cn3c2Cc2cccc(F)c2)cc1`?
Abeta rescue: inactive; TDP-43 yeast inh: 16.2%; aSyn yeast inh: -8.5%; FUS yeast rescue: inactive

How did CN(C)C(=O)CCc1ccc2c3c([nH]c2c1)[C@]1(CCC2CCCC2)[C@@H](C(=O)N2CCOCC2)C[C@H](CC(=O)NCCC2=CCCCC2)C(=O)N1CC3 do in these assays?
Abeta rescue: inactive; TDP-43 yeast inh: 21.1%; aSyn yeast inh: -0.3%; FUS yeast rescue: 15.8µM*

How did Cc1ccc(C2CC(c3cccs3)=NN2C(=O)CCl)cc1 (configuration not stated) do in these assays?
Abeta rescue: inactive; TDP-43 yeast inh: 12.6µM*; Mito fusion act: -32.8%; aSyn yeast inh: 0.6%; FUS yeast rescue: inactive
